Experimental data from PubChem BioAssay AID1434 (Sanford-Burnham Center for Chemical Genomics, 2008).
Screen size: about 220,000 compounds; about 1,600 (0.73%) were called active.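 The calls were made as follows: active = mean inhibition across duplicate retests at 20 µM reaching about 50% (limit read from the data); inactive = the rest, inconclusive results apart.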 The full list was thinned out, with actives kept by preference.

Biological target: Runt-related transcription factor 1 (Homo sapiens) + Core-binding factor subunit beta (Homo sapiens) (UniProt Q01196+Q13951)
Sequence (Q01196 whole entry, looked up): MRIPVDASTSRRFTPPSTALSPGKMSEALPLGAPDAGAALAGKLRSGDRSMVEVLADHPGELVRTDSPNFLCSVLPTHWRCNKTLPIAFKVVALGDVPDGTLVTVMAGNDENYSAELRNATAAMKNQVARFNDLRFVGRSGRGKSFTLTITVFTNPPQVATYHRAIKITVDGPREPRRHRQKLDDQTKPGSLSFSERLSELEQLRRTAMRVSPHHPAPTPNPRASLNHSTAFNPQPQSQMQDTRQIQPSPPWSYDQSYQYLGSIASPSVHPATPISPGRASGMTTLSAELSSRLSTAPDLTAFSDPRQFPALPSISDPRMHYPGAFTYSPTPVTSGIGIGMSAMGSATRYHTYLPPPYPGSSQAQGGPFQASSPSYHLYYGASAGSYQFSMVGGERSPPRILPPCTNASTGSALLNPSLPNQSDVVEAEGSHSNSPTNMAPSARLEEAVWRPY
Sequence (Q13951 whole entry, looked up): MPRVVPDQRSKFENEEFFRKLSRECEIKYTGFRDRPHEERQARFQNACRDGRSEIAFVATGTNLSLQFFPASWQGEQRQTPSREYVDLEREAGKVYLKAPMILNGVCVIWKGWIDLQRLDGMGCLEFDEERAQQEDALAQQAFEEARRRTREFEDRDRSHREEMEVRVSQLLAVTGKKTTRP
Assay: inhibitors of RUNX1 Runt–CBFb-SMMHC binding, primary screen, biochemical, FRET, Cerulean-Runt, Venus-CBFb-SMMHC, uHTS (AID 1434);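 also: 0% = DMSO wells and 100% = wells with excess untagged CBFb-SMMHC; inhibitors lower the FRET ratio by blocking Runt binding to CBFb-SMMHC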
Details: Cerulean-Runt/Venus-CBFb-SMMHC FRET ratio 530/480, 1 h, at 20 µM, stronger effect = higher value

SMILES	inhibition	inhibition (retest duplicate average)
Nc1[nH][nH]c(=O)c1N=Nc1ccc2c(c1)OCO2	-0.1% (inactive)	–
O=C(CCc1ccccc1)NNc1ccc(F)cc1	-0.8% (inactive)	–
CC(=O)c1sc(NC(=O)CCCOc2ccccc2C)nc1C	0% (inactive)	–
N#Cc1cnn2cc(CCN3CCOCC3)c(-c3ccc(F)cc3)nc12	-1.8% (inactive)	–
CN(C(=O)CSc1nnc(-c2c[nH]c3ccccc23)o1)C1CCS(=O)(=O)C1 (configuration not stated)	2.4% (inactive)	–
COc1cccc(OCCCN2CCCCCC2)c1	-44.8% (inactive)	–
CCOC(=O)c1c(NC(=S)Nc2ccccc2)sc2c1CCN(C)C2	159% (active)	140%
COc1cc(COCC(O)CN2CCN(Cc3ccc4c(c3)OCO4)CC2)cc(OC)c1OC (configuration not stated)	1.8% (inactive)	–
O=C(O)CC/C(=N\NC(=O)c1ccc(F)cc1)c1ccc(Br)cc1	-4.7% (inactive)	–
Cc1[nH]c2ccccc2c1/C=N/NC(=O)CNC(=O)c1ccc2c(c1)OCO2	1.7% (inactive)	–
CCCCN(CCCC)CC(O)Cn1c2ccccc2c(=O)c2ccccc21 (configuration not stated)	81% (active)	70.6%
CCOC(=O)c1cc2n(c1N)-c1ccccc1C2=O	2.2% (inactive)	–
COc1ccc(-c2cc(-c3ccc(N)cc3)nc(N)c2C#N)cc1OC	52.8% (inactive)	46.8%
COc1ccc(/C=C2\SC(=S)N(CC(=O)NNC(=O)c3ccncc3)C2=O)cc1	-217% (inactive)	–
CCCCN1C(=O)/C(=C/C=C2/C=Cc3ccccc3N2CC)SC1=S	-1.7% (inactive)	–
C/C(N)=C(/C#N)C(=O)COC(=O)CNS(=O)(=O)c1ccc(C)cc1	-1.2% (inactive)	–
Cc1ccccc1NC(=O)c1nn(-c2ccc(F)c(F)c2)ccc1=O	3.1% (inactive)	–
CCN(CC)CCn1c(/N=C/c2cc(Br)ccc2O)nc2ccccc21	-10.6% (inactive)	–
COC(=O)Cc1cc(=O)oc2c(C)c(O)ccc12	77.6% (active)	71.5%
COc1ccc(N2C(=O)C(O)C2c2ccc(C)cc2)cc1 (configuration not stated)	1.6% (inactive)	–
COc1ccc2c(CC(=O)OCC(=O)NC(N)=O)coc2c1	2.1% (inactive)	–
N#C/C(C(=S)Nc1ccccc1)=C1/NN=C(N2CCOCC2)N1c1ccccc1	25.1% (inactive)	–
Cc1ccccc1NC(=S)Nc1cccc([N+](=O)[O-])c1	5.7% (inactive)	–
CC(=O)Oc1ccc2c(C)c(CC(C)O)c(=O)oc2c1 (configuration not stated)	119% (active)	116%

SMILES	inhibition	inhibition (retest duplicate average)
Cc1ccnc(N2CCC(C(=O)NC3CCCCCC3)CC2)n1	0.3% (inactive)	–
COc1ccc(OCCNS(=O)(=O)Cc2ccccc2)cc1	2.9% (inactive)	–
Cc1ccc(C(=O)O)cc1NC(=O)c1ccc(Cn2nc(C)c(Cl)c2C)o1	-2.9% (inactive)	–
COc1ccc2c(CN3CCN(S(=O)(=O)c4cccs4)CC3)cc(=O)oc2c1	12.6% (inactive)	–
CCCNC(=O)N1CCN(C(=O)NCCC)CC1	2.1% (inactive)	–
CC(OC(=O)c1ccc(NS(=O)(=O)c2ccc3[nH]c(=O)[nH]c3c2)cc1)C(=O)Nc1cccc(Cl)c1Cl (configuration not stated)	-5.6% (inactive)	–
CS(=O)(=O)c1sc2nc(-c3ccccc3)cc(-c3ccccc3)c2c1N	83.9% (active)	108%
CC(C)c1ccc(Nc2ncccc2C#N)cc1	2.1% (inactive)	–
NC(=O)C1(C(N)=O)OC1c1ccc(Cl)cc1Cl (configuration not stated)	1% (inactive)	–
O=C(CNC(=O)OCc1ccccc1)Oc1cc2oc(=O)cc(-c3ccccc3)c2cc1Cl	78.7% (active)	71.5%
COc1ccc(CCn2c(-c3ccco3)nc3nc4ccccc4nc32)cc1OC	-7.1% (inactive)	–
Cc1ccc(Cn2c(C)nc3c(c2=O)c2nc4ccccc4nc2n3Cc2ccco2)cc1	46.8% (inactive)	–
Cc1ccc2nc(COc3ccc(N(C)S(=O)(=O)c4ccccc4)cc3)cc(=O)n2c1	7.6% (inactive)	–
CCN(CC)c1ccc2cc(C(=O)O)c(=O)oc2c1	77.6% (active)	71.5%
O=C(Cn1c(-c2ccccn2)nc2ccccc21)NCCN1CCOCC1	-0.1% (inactive)	–
CCn1c(NC(=O)c2ccccc2)c(-c2cccs2)c(=O)c2ccccc21	2.4% (inactive)	–
O=C1OC(/C=C/c2ccccc2)=NC/1=C/c1ccco1	-22.3% (inactive)	–
CSc1c(SCc2ccccc2)cnn(Cc2ccccc2)c1=O	59% (active)	54.5%
c1ccc(-c2cc3c(NCC4COc5ccccc5O4)ncnc3s2)cc1 (configuration not stated)	8.3% (inactive)	–
Cc1cc2c(cc1C)[n+](C)cn2CC(O)COCC1CC=CCC1 (configuration not stated)	7.6% (inactive)	–
CC(C)CCNC(=O)C1CCC(CNc2c(N3CCC(C)CC3)c(=O)c2=O)CC1 (configuration not stated)	-1.8% (inactive)	–
CNC(=O)c1cc2c(ccc3ccccc32)oc1=N	82.8% (active)	162%
COc1ccc(C2=NN(c3ccccc3)C(c3cccs3)C2)cc1 (configuration not stated)	6% (inactive)	–
C=CCn1c(SCC(N)=O)nnc1-c1cc2c(s1)CCC(CC)C2 (configuration not stated)	-3.6% (inactive)	–

SMILES	inhibition	inhibition (retest duplicate average)
CCCCN(C(=O)/C=C/c1ccco1)c1c(N)n(CC(C)C)c(=O)[nH]c1=O	8.5% (inactive)	–
CC(=O)Nc1ccc(Sc2ccccc2C(=O)N2CCCC2)cn1	-3.9% (inactive)	–
Cc1nc(C(=O)NCc2ccccc2)sc1C1(C)CC(c2cccnc2)=NO1 (configuration not stated)	0.2% (inactive)	–
CCCC(=O)Nc1nnc(-c2ccccc2)o1	0.5% (inactive)	–
CCOc1ccc2nc(N3CCCN(C(=O)Nc4ccccc4C)CC3)c(C#N)cc2c1	61.6% (active)	71.5%
CCc1ccc(CNC(=O)C2CC(=O)N(CCc3ccc(C)cc3)C2)cc1 (configuration not stated)	-1.7% (inactive)	–
CCC(C)(C)n1nnnc1CN1CCN(c2nc3ccc(C)cc3cc2C#N)CC1	54% (active)	79.1%
COc1c(O)ccc2c1CN1CCc3cc4c(cc3C1C2)OCO4 (configuration not stated)	78% (active)	110%
CCC1=C(C(=O)OC)C(c2cc(OC)ccc2OC)C(C#N)=C(N)O1 (configuration not stated)	-8.1% (inactive)	–
Cc1cc2nc(C(F)(F)F)cc(-c3cccs3)n2n1	-2.5% (inactive)	–
CSc1sc(C)cc1C1C(C#N)=C(N)N(c2cccnc2)C2=C1C(=O)CCC2 (configuration not stated)	76.1% (active)	73.7%
COc1ccc2c(c1)CCc1cn3ncc(C#N)c3nc1-2	89.1% (active)	74.1%
COc1ccc(CNC(=O)c2cc3c(=O)n4ccccc4nc3n(CC3CCCO3)c2=N)cc1 (configuration not stated)	92.1% (active)	159%
COc1ccc(Cc2nnc(NC(=O)c3cc(OC)c(OC)c(OC)c3)s2)cc1OC	-2% (inactive)	–
CCN(CC)c1ccc2oc(=O)c(C)nc2c1	-81.6% (inactive)	–
Cn1ncc(Br)c1C(=O)NCc1cccs1	-0.4% (inactive)	–
CNC(=O)C(NC(=O)c1ccccc1)=C(C)C	-2.9% (inactive)	–
O=[N+]([O-])c1ccc2c(c1)C(N1CCOCC1)/C(=C/C1(O)CCCCC1)O2 (configuration not stated)	-4.2% (inactive)	–
CCCn1c(N)c(C(=O)CSc2nnc(-c3cccnc3)n2-c2ccc(C)cc2C)c(=O)[nH]c1=O	0.2% (inactive)	–
CN(C)CCCn1c(N)c(C#N)c2nc(C#N)c(C#N)nc21	78.7% (active)	69.9%
COCCCn1c(CCC(=O)O)ccc1-c1ccc(F)cc1	26.6% (inactive)	–
CCOC(=O)CNC(=O)CSc1nnc(COc2ccc(Cl)cc2)n1CC	2.7% (inactive)	–
COc1cccc(NC(=O)CN(C)C(=O)/C=C/c2cc(OC)ccc2OC)c1	-3.2% (inactive)	–
CN1CCNC(=O)C1CC(=O)NCCC1=CCCCC1 (configuration not stated)	-1.1% (inactive)	–

SMILES	inhibition	inhibition (retest duplicate average)
Cc1c(CCOC(=O)c2cc([N+](=O)[O-])ccc2Cl)sc[n+]1CCCCS(=O)(=O)[O-]	-0.3% (inactive)	–
CC(C)Cn1c(CCC(=O)O)ccc1-c1cccs1	179% (active)	134%
CCc1ccc(NC(=O)CSc2nc3ccccc3c(=O)n2CCN2CCOCC2)cc1	-3.7% (inactive)	–
Cc1cc(C)c2nc(SCCC#N)nc(C)c2c1	-2.1% (inactive)	–
COCc1[nH]nc2c1C(C1C=CCCC1)C(C#N)=C(N)O2 (configuration not stated)	3.6% (inactive)	–
Cc1ccc(C(=O)NCC(=O)OCC(=O)Nc2cccc(S(=O)(=O)N3CCCC3)c2)cc1C	0.1% (inactive)	–
CCCCCCc1cc2cc(-c3nnc(-c4ccccc4)o3)c(=O)oc2cc1O	80.9% (active)	146%
CCOC(=O)c1c(NC(=O)NC(C)(C)C)sc2c1CCN(C)C2	10.7% (inactive)	–
COc1ccc(C2CC(c3cccs3)=NN2c2ccccc2)cc1 (configuration not stated)	91% (active)	53.7%
CC(=O)Nc1cc2ccc(OC(C)=O)cc2oc1=O	58.6% (active)	119%
Cc1ccc(C)c(Cn2nnc3c(=O)[nH]c(C(=O)Nc4ccc(F)cc4)nc32)c1	1.2% (inactive)	–
Cc1cc(C#N)c(SCC(N)=O)nc1-c1ccc(F)cc1	14.7% (inactive)	–
Cc1ccc(C(=O)OC(C)CN2CCOCC2)cc1 (configuration not stated)	-0.1% (inactive)	–
FC(F)(F)c1ccc(-n2cn[nH]c2=S)cc1	3.3% (inactive)	–
Cc1ccc(-n2ncc3c(=O)n(-c4ccc(C)c(C)c4)c(-c4ccco4)nc32)cc1	1.4% (inactive)	–
CCOc1ccccc1C1C(C(=O)OC)=CN(C)C=C1C(=O)OC	42% (inactive)	–
COc1ccc2oc(=O)c(C(=O)O)cc2c1	1.6% (inactive)	–
O=C(O)CCCCCCCCCC[n+]1ccccc1	-2.3% (inactive)	–
O=C(CSc1ncn[nH]1)Nc1nsc(-c2ccccc2)n1	3.7% (inactive)	–
Cc1cc(C)nc(SCc2cn3c(C)cc(C)nc3n2)n1	-4% (inactive)	–
CCCCNC(=O)CCNC(=O)c1ccc(C(C)(C)C)cc1	-0.2% (inactive)	–
CCOC(=O)C1=C(c2ccccc2)NC(=S)NC1c1ccc(Cl)cc1 (configuration not stated)	-1.3% (inactive)	–
COc1ccc(C(C(=O)NC2CCCCC2)N(C(=O)CCl)c2ccccc2Cl)cc1 (configuration not stated)	-1.2% (inactive)	–
CCOC(=O)N1CC=C2C(C#N)=C(N)C(C#N)(C#N)[C@H](c3cccs3)[C@H]2C1	-18.3% (inactive)	–
